Reference: PubChem BioAssay (Tox21)
Several values for one entry are separate records, joined by “and”; a condition that tells them apart may be missing. Identical values can stand only once. Inconclusive results are not listed. Where a call stands in place of a potency, no number is given. A structure can be active in one record and inactive in another. Activity calls are given as the source filed them. The call rests on the fitted dose curve; in most records, active means well fitted curve in the direction sought with a large enough effect in the repeat runs; inconclusive means weak or mixed curves; inactive means no such curve, though single readings can be large; an effect the other way counts as inactive or inconclusive.

Assay: qHTS assay to identify small molecule HDAC inhibitors (AID 1259364); further: nearly all actives have a fitted effect of over 45% in size; further: potency means the concentration at half of the fitted maximal effect
Details: HCT-116 HDAC-Glo I/II luminescence, 2 h; series mostly up to 92.4 µM
How it was run: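 Luminescence from a cell-permeant luminogenic class I/II HDAC substrate reports endogenous deacetylase activity in intact HCT-116 cells treated with compounds for 2 h.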

SMILES | Potency
COC(=O)c1ccc(C=O)cc1 | inactive
Cc1ccc(O)c(-n2nc3ccccc3n2)c1 | 1.08 µM (active) and 2.17 µM (active) and 1.5 µM (active)
CN(C)C=O | inactive
Cc1cccc2ccccc12 | inactive
Cc1cnc(NC(=O)C2=C(O)c3ccccc3S(=O)(=O)N2C)s1 | inactive
CC(=O)OC/C=C(C)/C=C/C=C(C)/C=C/C1=C(C)CCCC1(C)C | inactive
CC(C)Cc1ccc(C(C)C(=O)O)cc1 (stereo unspecified) | inactive
COc1ccccc1NC(=O)CC(C)=O | inactive
CCCCCCCCCCCCCCCCCC(=O)OCC(O)CO (stereo unspecified) | inactive
CCN1CCCC1=O | inactive
C=C(C)OC(C)=O | inactive
CC(=O)/C=C/C1=C(C)CCCC1(C)C | inactive
C#C[C@]1(O)CC[C@H]2[C@@H]3CCC4=CC(=O)CC[C@@H]4[C@H]3CC[C@@]21CC | inactive
CC(C)(C)NCC(O)c1ccc(O)c(CO)c1 (stereo unspecified) | inactive
CC(=O)CCC(C)C | inactive
CCCCCCCCOc1ccc(C(=O)c2ccccc2)c(O)c1 | inactive
NC(=O)N1c2ccccc2C=Cc2ccccc21 | inactive
COC(=O)C1CCC(C(=O)OC)CC1 (stereo unspecified) | inactive
CN/C(=C\[N+](=O)[O-])NCCSCc1ccc(CN(C)C)o1 | inactive
C[C@]12C[C@H](O)[C@H]3[C@@H](CCC4=CC(=O)CC[C@@]43C)[C@@H]1CC[C@@H]2C(=O)CO | inactive
COC1=CC(=O)C[C@@H](C)[C@]12Oc1c(Cl)c(OC)cc(OC)c1C2=O | inactive

Assay: qHTS assay to identify small molecule HDAC inhibitors - cell viability counter screen (AID 1259365); further: nearly all actives have a fitted effect of over 50% in size
Details: HCT-116 viability, CellTiter-Glo ATP luminescence, 2 h; series mostly up to 92.4 µM
How it was run: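 HCT-116 (wild type), 1,500 cells/well, overnight 37C/5% CO2; compound in DMSO 2hr; CellTiter-Glo 30min RT; luminescence read.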

SMILES | outcome
COC(=O)c1ccc(C=O)cc1 | inactive
Cc1ccc(O)c(-n2nc3ccccc3n2)c1 | inactive
CN(C)C=O | inactive
Cc1cccc2ccccc12 | inactive
Cc1cnc(NC(=O)C2=C(O)c3ccccc3S(=O)(=O)N2C)s1 | inactive
Cc1c(N(C)C)c(=O)n(-c2ccccc2)n1C | inactive
CC(=O)OC/C=C(C)/C=C/C=C(C)/C=C/C1=C(C)CCCC1(C)C | inactive
C/C=C/c1ccc(O)c(OC)c1 | inactive
C[C@]12C=CC(=O)C=C1CC[C@@H]1[C@@H]2C(=O)C[C@@]2(C)[C@H]1CC[C@]2(O)C(=O)CO | inactive
CCCCOC(=O)CCCCCCCCC(=O)OCCCC | inactive
CC(C)Cc1ccc(C(C)C(=O)O)cc1 (stereo unspecified) | inactive
COc1ccccc1NC(=O)CC(C)=O | inactive
CCCCCCCCCCCCCCCCCC(=O)OCC(O)CO (stereo unspecified) | inactive
OC[C@@H](O)[C@@H](O)[C@H](O)[C@H](O)CO | inactive
CCN1CCCC1=O | inactive
C=C(C)OC(C)=O | inactive
CC(=O)/C=C/C1=C(C)CCCC1(C)C | inactive
C=CCOC(=O)CC(C)C | inactive
C#C[C@]1(O)CC[C@H]2[C@@H]3CCC4=CC(=O)CC[C@@H]4[C@H]3CC[C@@]21CC | inactive
CC(C)(C)NCC(O)c1ccc(O)c(CO)c1 (stereo unspecified) | inactive
CC(=O)CCC(C)C | inactive
C=CC(=O)NC(C)(C)CS(=O)(=O)O | inactive
CCCCCCCCOc1ccc(C(=O)c2ccccc2)c(O)c1 | inactive
COc1ccccc1O | inactive
NC(=O)N1c2ccccc2C=Cc2ccccc21 | inactive
COC(=O)C1CCC(C(=O)OC)CC1 (stereo unspecified) | inactive
CN/C(=C\[N+](=O)[O-])NCCSCc1ccc(CN(C)C)o1 | inactive
C[C@]12C[C@H](O)[C@H]3[C@@H](CCC4=CC(=O)CC[C@@]43C)[C@@H]1CC[C@@H]2C(=O)CO | inactive
OCCCc1ccccc1 | inactive
COC1=CC(=O)C[C@@H](C)[C@]12Oc1c(Cl)c(OC)cc(OC)c1C2=O | inactive

Assay: qHTS assay to identify small molecule agonists of the sonic hedgehog signaling (Shh) pathway - cell viability counter screen (AID 1259366); further: nearly all actives have a fitted effect of over 50% in size; further: potency means the concentration at half of the fitted maximal effect
Details: NIH/3T3 Gli1-Luc viability, CellTiter-Fluor, 24 h; series mostly up to 92.4 µM
How it was run: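 CellTiter-Fluor fluorescence read-out, 1 hr at 37C, added after 23hr compound exposure. Cells: 3T3 Gli1-Luc, an NIH/3T3 clone with stably integrated Gli1-Luc reporter, plated 4hr before compound.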

SMILES | Potency
COC(=O)c1ccc(C=O)cc1 | inactive
Cc1ccc(O)c(-n2nc3ccccc3n2)c1 | 60.6 µM (active) and inactive
CN(C)C=O | inactive
Cc1cccc2ccccc12 | inactive
Cc1cnc(NC(=O)C2=C(O)c3ccccc3S(=O)(=O)N2C)s1 | inactive
Cc1c(N(C)C)c(=O)n(-c2ccccc2)n1C | inactive
CC(=O)OC/C=C(C)/C=C/C=C(C)/C=C/C1=C(C)CCCC1(C)C | inactive
C/C=C/c1ccc(O)c(OC)c1 | inactive
C[C@]12C=CC(=O)C=C1CC[C@@H]1[C@@H]2C(=O)C[C@@]2(C)[C@H]1CC[C@]2(O)C(=O)CO | inactive
CCCCOC(=O)CCCCCCCCC(=O)OCCCC | inactive
CC(C)Cc1ccc(C(C)C(=O)O)cc1 (stereo unspecified) | inactive
COc1ccccc1NC(=O)CC(C)=O | inactive
CCCCCCCCCCCCCCCCCC(=O)OCC(O)CO (stereo unspecified) | inactive
OC[C@@H](O)[C@@H](O)[C@H](O)[C@H](O)CO | inactive
CCN1CCCC1=O | inactive
C=C(C)OC(C)=O | inactive
CC(=O)/C=C/C1=C(C)CCCC1(C)C | inactive
C=CCOC(=O)CC(C)C | inactive
C#C[C@]1(O)CC[C@H]2[C@@H]3CCC4=CC(=O)CC[C@@H]4[C@H]3CC[C@@]21CC | inactive
CC(C)(C)NCC(O)c1ccc(O)c(CO)c1 (stereo unspecified) | inactive
CC(=O)CCC(C)C | inactive
C=CC(=O)NC(C)(C)CS(=O)(=O)O | inactive
CCCCCCCCOc1ccc(C(=O)c2ccccc2)c(O)c1 | inactive
COc1ccccc1O | inactive
NC(=O)N1c2ccccc2C=Cc2ccccc21 | inactive
COC(=O)C1CCC(C(=O)OC)CC1 (stereo unspecified) | inactive
CN/C(=C\[N+](=O)[O-])NCCSCc1ccc(CN(C)C)o1 | inactive
C[C@]12C[C@H](O)[C@H]3[C@@H](CCC4=CC(=O)CC[C@@]43C)[C@@H]1CC[C@@H]2C(=O)CO | inactive
OCCCc1ccccc1 | inactive
COC1=CC(=O)C[C@@H](C)[C@]12Oc1c(Cl)c(OC)cc(OC)c1C2=O | inactive
